Values without a mark were called inactive. Active and inactive are the calls of the source.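 Rule for the calls: active = blocks over 70% of labeled estradiol binding at 10 µM, or over a set limit at 100 nM; inactive = the rest.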

Chain of Estrogen receptor beta (Homo sapiens) (Q92731 whole entry, looked up): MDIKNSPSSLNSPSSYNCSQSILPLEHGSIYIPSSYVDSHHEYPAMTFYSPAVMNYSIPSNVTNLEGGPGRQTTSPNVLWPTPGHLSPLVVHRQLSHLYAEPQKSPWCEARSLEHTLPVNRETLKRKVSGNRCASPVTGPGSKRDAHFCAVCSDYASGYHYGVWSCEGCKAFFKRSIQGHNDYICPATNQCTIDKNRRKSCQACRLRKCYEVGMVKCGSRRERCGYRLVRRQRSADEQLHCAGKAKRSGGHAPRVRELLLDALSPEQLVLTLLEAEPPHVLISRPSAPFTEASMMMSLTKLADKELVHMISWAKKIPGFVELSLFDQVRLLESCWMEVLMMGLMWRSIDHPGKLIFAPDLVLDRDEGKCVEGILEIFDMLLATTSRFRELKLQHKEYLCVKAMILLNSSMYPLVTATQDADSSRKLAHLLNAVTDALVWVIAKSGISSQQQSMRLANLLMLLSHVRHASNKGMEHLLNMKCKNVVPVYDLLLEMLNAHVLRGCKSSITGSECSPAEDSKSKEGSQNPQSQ

This assay addresses Estrogen receptor beta (Homo sapiens) (UniProt Q92731). Briefly: displacement of fluorescent estrogen from ERbeta – cell-based, Cos7 ERbeta-GFP, flow cytometry, primary screen (AID 1210).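 Note: 0% = DMSO vehicle wells and 100% = complete loss of labeled estradiol signal.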 Particulars: fluorescent estrogen binding, at 10 µM, stronger effect = higher value. Background: Flow cytometry measures light scatter and fluorescence of single cells or particles in a stream.
As to `CCOc1ccc(N=C2NC(=O)S/C2=C\c2ccc(OC)cc2)cc1`, the inhibition (commonly the drop in the measured response relative to a control, in per cent) is 47%.
Regarding `Cc1noc(C)c1S(=O)(=O)N(CC(=O)O)c1ccc2c(c1)OCO2`, the inhibition was 31%.
The result for `CCOc1cc2c(cc1OCC)C(C(CC)CC)NCC2` (stereo not drawn) reads 10%; that for `CN(/N=C/c1cccnc1)c1cnn(-c2ccc(F)c(Cl)c2)c(=O)c1Cl`, 20%.
With `O=C(C1c2ccccc2C(=O)N2CCc3ccccc3C12)N1CCN(Cc2ccccc2)CC1` (stereo not drawn) the figure was 29%; with `COc1ccc(-n2cc3c(c(C#N)c2=N)CC(C)(C)CC3=O)cc1`, 18%; with `COc1cc([N+](=O)[O-])cc2c1NC(c1ccccc1)C1CC=CC21` (stereo not drawn), 10%.
With `Cc1cc(C(C)CO)cc(C(C)(C)C)c1O` (stereo not drawn) the figure was 19%; with `O=C(N/N=C/c1cccc(Oc2ccc([N+](=O)[O-])cc2[N+](=O)[O-])c1)c1cncc(Br)c1`, 46%.
On to `COc1ccc2c(c1)c1c3n2CCNC3CCC1` (stereo not drawn), for which the inhibition is 18%.
With `COc1cc([C@@H]2Nc3ccc(S(=O)(=O)Nc4ccccc4F)cc3[C@@H]3C=CC[C@@H]32)cc(OC)c1OC` the figure was 11%; with `Cc1ccc(-c2nn3c(C)nnc3s2)cc1NC(=O)COc1ccc(Cl)cc1`, 24%; with `Nc1c(Cl)cc(Cl)cc1C(=O)OCC(=O)NC1CC1`, 42%.
With `CC(=O)c1ccc2c(c1)C1C=CCC1C(c1ccncc1)N2` (stereo not drawn) the figure was 11%.
With `COc1cccc2c1NC(C(=O)O)C1CC=CC21` (stereo not drawn) the figure was 15%; with `COc1ccc(NS(=O)(=O)c2ccc3c(c2)[C@H]2C=CC[C@H]2[C@@H](c2cccc(OC)c2OC)N3)cc1`, 1%; with `Nc1ccc(-c2nc3ccc([N+](=O)[O-])cc3[nH]2)cc1`, 61%.
For `O=C1CC(c2ccncc2)c2cc3c(cc2N1)OCCO3` (stereo not drawn), the inhibition was 14%.
With `CCC(Oc1ccc2c3c(c(=O)oc2c1C)CCC3)C(=O)OC` (stereo not drawn) the figure was 15%; with `O=c1oc2cc(O)ccc2c2c1CCC2`, 8%; with `CC(=O)Oc1ccc2c(c1)CCC1C2C(O)CC2(C)C(=O)CCC12` (stereo not drawn), 77% (active).
With `Cc1ccc2c(c1)C1C=CCC1C(C(=O)O)N2` (stereo not drawn) the figure was 0%.
The result for `COc1ccc2c(c1)C1OCCC1C(c1ccco1)N2` (stereo not drawn) reads 39%; that for `CC1=CC(C)C2(CO)COC(c3ccccc3O)C1C2C` (stereo not drawn), 66%; that for `COc1cc([N+](=O)[O-])cc2c1NC(c1ccccc1Cl)C1CC=CC21` (stereo not drawn), 20%.
Consider `Cc1sc2ncnc(NCc3ccco3)c2c1C`, for which the inhibition is 39%.
Regarding `CCCc1c(C(=O)OCC)[nH]c2c1C(=O)CC(c1ccccc1)C2` (stereo not drawn), the inhibition is 39%.
Regarding `CC(C)COc1ccc2c(c1)c1c3n2CCNC3CCC1` (stereo not drawn), the inhibition was 9%.
With `CC(C)CN(Cc1c(O)ccc2c3c(c(=O)oc12)CCC3)CC(C)C` the figure was 17%; with `CCCOc1cc2oc(=O)c3c(c2cc1CC)CCCC3`, 20%; with `COc1cc(C2C3C(C)N(C)C(=O)N(C)C3N(C)C(=O)N2C)ccc1O` (stereo not drawn), 12%.
The result for `CCCSc1nc(C)c(-c2csc(C(C#N)=C3CCCC3)n2)cc1C#N` reads 37%.
Consider `CC(=O)c1ccc2c(c1)C1C=CCC1C(c1cccc([N+](=O)[O-])c1)N2` (stereo not drawn), for which the inhibition is 0%.
The result for `CCOc1ccc(NS(=O)(=O)c2ccc3c(c2)[C@H]2C=CC[C@H]2[C@@H](c2ccc([N+](=O)[O-])cc2)N3)cc1` reads 1%; that for `COc1ccccc1C1Nc2c(C(=O)O)cccc2C2C3CCC(C3)C12` (stereo not drawn), 21%; that for `C=C1c2ccc(OC)cc2NC(=O)N1c1ccccc1`, 15%.
The result for `COc1ccc2c(c1)c(=O)oc1cc3oc(C)c(C)c3cc12` reads 24%; that for `CC1(C)CC(=O)c2cn(-c3ccc(Cl)cc3)c(=N)c(C#N)c2C1`, 12%.

Values taken from PubChem BioAssay AID1210 (NMMLSC, 2008).
